From PubChem
ERG-DNA inh – qHTS for Small Molecule Inhibitors of the ERG Ets/DNA interaction. Transcriptional regulator ERG (Homo sapiens), P11308. fluorescence polarization, His-ERG Ets domain / labelled DNA. Potency, µM (titrated, usually from 76.9 µM), inactives show top-dose FP activity, negative = inhibition, hits mostly inhibitors. actives 0.028% (n = 370,000). AID 624246, 2012; active = well fitted inhibition curve with a large enough effect in the polarisation, with a control signal flat; the % refers to the polarisation;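 also: polarization taken with two DNA probes labelled with fluorescein and Texas red; potency is read from the fitted curve at half-maximal effect; % of control where 0% means no effect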
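His-tagged ERG Ets domain (1 uM in the protein solution; 300mM KCl, 50mM Tris-HCl, 1mM EDTA, 1mM DTT, pH 7.5) received compound, then a probe mix of 5 nM fluorescein-DNA and 100nM Texas-615-DNA. Fluorescence polarization was read for both dyes.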
D1 potentiator – Potentiators of Human D1 Dopamine Receptor: qHTS. D(1A) dopamine receptor (Homo sapiens), P21728. HEK293 TREx D1 cells, calcium flux, dopamine EC20 potentiation. potentiation, % at 10 µM. actives 0.036% (n = 360,000); in the data active = potentiation above about 30%; also: 0% is about no effect
Target sequence (P21728 whole entry, looked up): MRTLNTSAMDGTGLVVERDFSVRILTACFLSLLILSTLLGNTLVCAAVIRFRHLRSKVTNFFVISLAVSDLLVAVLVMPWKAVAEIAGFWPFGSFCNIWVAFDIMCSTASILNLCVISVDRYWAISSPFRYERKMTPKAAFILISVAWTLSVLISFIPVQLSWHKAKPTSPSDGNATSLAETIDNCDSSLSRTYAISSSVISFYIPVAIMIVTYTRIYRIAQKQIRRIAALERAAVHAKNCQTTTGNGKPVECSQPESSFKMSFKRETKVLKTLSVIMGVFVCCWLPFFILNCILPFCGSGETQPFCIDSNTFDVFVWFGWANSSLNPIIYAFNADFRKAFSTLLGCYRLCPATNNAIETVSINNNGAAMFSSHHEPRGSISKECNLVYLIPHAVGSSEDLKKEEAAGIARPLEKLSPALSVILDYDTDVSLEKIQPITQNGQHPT
D3 antag – qHTS of D3 Dopamine Receptor Antagonist: qHTS | D(3) dopamine receptor (Homo sapiens), P35462 | D3R cells, DiscoveRx beta-arrestin luminescence, antagonist mode; stronger effect = lower value | actives 2.5% (n = 360,000) | max response, negative = inhibition, %; in the data active = max response below about -50%; also: % is scaled to controls: 0 for no effect and ±100 for the full control effect
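Cells expressing the human receptor were seeded at 1500 cells/well, incubated overnight at 37 degrees C in 5% CO2, then exposed to library compounds with dopamine controls for 90 minutes at 37 degrees C before luminescent detection.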
D1 ag – Allosteric Agonists of the Human D1 Dopamine Receptor: qHTS; HEK293 T-REx D1 cells, calcium flux, agonist mode; activation, % at 2 µM; actives 1% (n = 360,000); AID 504660, 2011; in the data active = activation above about 30%; also: 0% is about no effect
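Agonism was scored from calcium flux recorded over 180 s (1 read/s) after pintool compound addition, following a 10-cycle baseline. Cells were inducible force-coupled HEK293 TREx D1, plated overnight at 30 C and loaded with no-wash calcium dye.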
D1 antagonist – Antagonist of Human D 1 Dopamine Receptor: qHTS. D(1A) dopamine receptor (Homo sapiens), P21728. HEK293 TREx D1 cells, calcium flux, dopamine EC80; stronger effect = lower value. activity change, negative = inhibition, % at 10 µM. actives 3.2% (n = 360,000). AID 504652, 2011; in the data active = activity change below about -30%; also: % is scaled to controls: 0 for no effect and ±100 for the full control effect
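Compound effects on dopamine-evoked calcium signalling were measured in tetracycline-induced HEK293 Trex D1 cells. Dopamine at EC80 followed a 180 s compound pre-read, and fluorescence was tracked kinetically for 180 s more.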
DRD3 agonist – qHTS of D3 Dopamine Receptor Agonist: qHTS; actives 0.58% (n = 410,000); AID 652048, 2013; D3R DiscoveRx beta-arrestin cells, luminescence, 90 min; D(3) dopamine receptor (Homo sapiens), P35462; max activation, %; in the data active = max activation above about 30%; also: 0% is about no effect
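Cells at 1500/well, incubated overnight, then treated with pinned compounds (dopamine as control) for 90 min at 37 degrees C. DiscoveRx reagent added for 30 - 60 minutes at room temperature; luminescence read.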
Numbers without * were called inactive; ? = inconclusive; . = no result given; ! = not confirmed by another sample. Sampled rows, rich in hits. Any-hit rate of the full collection: about 6.1%.

SMILES | ERG-DNA inh | D1 potentiator | D3 antag | D1 ag | D1 antagonist | DRD3 agonist
COC(=O)c1ccc2nc(-c3ccc(F)cc3)c(Cc3ccc(OC)cc3C)n2c1 | . | . | -1 | . | . | -23
C=CCN=C1S/C(=C\c2ccc(Cl)cc2)C(=O)N1CC=C | -6% | -6 | 24 | 4 | -22 | 17
CC(C)(CO)NCc1c(OCc2ccc(Cl)cc2)ccc2ccccc12 | 11% | -18 | -19 | 35* | 2 | -17
Cc1cccc(NC(=O)COC(=O)c2ccc3nc(C)c(C)nc3c2)c1 | 0% | . | -58* | . | . | -1
Cc1ccc(C(=O)OCC(=O)Nc2ccc3c(c2)OCO3)cc1S(=O)(=O)N1CCOCC1 | -10% | -2 | 18 | -1 | -77* | 2
O=C(COC(=O)c1cccc(C(=O)OCC(=O)NC2CCCCC2)n1)NC1CCCCC1 | -2% | -4 | -5 | 2 | 5 | 1
COC(=O)Cn1ccc2cc(S(=O)(=O)N3CCCCC3)ccc21 | -11% | -1 | 8 | 5 | -51*! | -8
CCCc1[nH]c(=O)c(C#N)c2c1COC(C)(C)C2 | -2% | -3 | -12 | 3 | 8 | -17
COc1cccc(C(=O)OCCN2CCCCC2)c1 | 3% | -4 | ? | 7 | -21 | -29
O=C1CC(c2ccccc2)CC2=C1CN(C1CCCCC1)CN2 (stereo unspecified) | -1% | -4 | -79* | 0 | -16 | -3
CC(=O)c1ccc(NC(=O)Nc2ccc(Br)cc2C)cc1 | -6% | -11 | 1 | 21 | -35* | -6
CC1CCCC(C)N1S(=O)(=O)c1ccc(Cl)cc1 (stereo unspecified) | 0% | -1 | 16 | 2 | 3 | 1
Cc1cccc(N2CCN(S(=O)(=O)c3ccc4c(c3)CC(=O)N4C)CC2)c1C | 0% | -5 | 5 | 9 | -30*! | 1
Cc1ccc(-n2nc3c(N4CCCC(C(=O)NCc5ccccc5C)C4)nnc(C)c3c2C)cc1 (stereo unspecified) | 2% | 53* | . | 44* | 17 | -10
C[C@@H]1CN([C@@H](C)CO)S(=O)(=O)c2ccc(Br)cc2O[C@H]1CN(C)C(=O)C1CCCCC1 | . | . | -13 | . | . | -4
Cc1ccc(N2C(=O)N(CC(=O)N(C)Cc3ccccc3)C(=O)C2C)cc1 (stereo unspecified) | -6% | -1 | -7 | 39* | -55* | 18
N#CC1(NC(=O)COC(=O)c2cc(O)c3ccccc3c2O)CCCCC1 | -6% | -3 | 0 | 10 | -40* | 0
CCN(CC)c1ccc2cc(-c3nnc(-c4ccncc4)o3)c(=O)oc2c1 | ? | -9 | 36 | 199* | -18 | 9
COc1ccc(OC)c(N/C(N)=N/c2nc(C)cc(C)n2)c1 | 5% | -7 | 6 | 3 | -26 | 7
O=C(NC(c1ccc(-c2ccccc2)cc1)c1cnccn1)C1CCN(CCCOc2ccccc2)CC1 (stereo unspecified) | . | . | -73* | . | . | -15
CCc1cc(=O)oc2c(C)c(OCC(=O)NC3CC(C)(C)NC(C)(C)C3)ccc12 | 7% | -1 | ? | 2 | 1 | -15
O=C(Nc1ccn(CCCNCc2cccc3ccccc23)c(=O)n1)OCc1ccccc1 | . | . | -51* | . | . | -14
Nc1ncnc2c1ncn2[C@@H]1O[C@H](COP(=O)(O)OP(=O)(O)OP(=O)(O)O)[C@@H](O)[C@H]1O | -10% | 18 | -8 | 291* | 42 | 8
O=C1/C(=C/c2cccc([N+](=O)[O-])c2)Oc2cc(O)ccc21 | 1% | -1 | 1 | 20 | -30 | -1
COc1ccc([N+](=O)[O-])cc1NC(=O)CCS(=O)(=O)c1ccc(Br)cc1 | -8% | -8 | -25 | 3 | -33* | -15
SMILES | ERG-DNA inh | D1 potentiator | D3 antag | D1 ag | D1 antagonist | DRD3 agonist
COc1ccccc1N1CCN(Cc2cccc(OC)c2OC)CC1 | -4% | -8 | -24 | 8 | -42* | -5
O=C1COc2ccc(S(=O)(=O)N3CCN(c4ccccc4)CC3)cc2N1 | 6% | -6 | 6 | 3 | 3 | -1
Cc1ccc2cccc(NC(=O)COc3cc(C)c(Cl)c(C)c3)c2n1 | 0% | 5 | . | 1 | 6 | -9
Cc1ccc(OCc2nnc(SCC(=O)c3cccs3)n2-c2ccccc2)cc1C | -3% | -3 | -53* | 15 | 28 | 0
COc1cccc(NC(=O)[C@@H]2CCCN2C(=O)[C@@H]2Cc3ccccc3CN2C(=O)OC(C)(C)C)c1 | -6% | 9 | -7 | 1 | 2 | -2
O=C1/C(=C/c2ccccc2)SC(=S)N1C1CCS(=O)(=O)C1 (stereo unspecified) | 5% | -11 | 0 | 10 | -46* | -14
Cc1ccc(C)c(N(C(=O)c2csnn2)C(C(=O)NC2CCCCC2)c2ccncc2)c1 (stereo unspecified) | 3% | . | -10 | 3 | 7 | -8
CSC1=NCCN1S(=O)(=O)c1ccc(NC(C)=O)cc1 | 8% | -5 | 18 | 1 | 8 | 4
N=c1c[n+](N2CCOCC2)[n-]o1 | -25% | -2 | -107* | 3 | -7 | -11
CCn1c(CN2CCCCC2)nc2cc(NC(=O)c3cccc([N+](=O)[O-])c3)ccc21 | 4% | 0 | . | -1 | 15 | -5
COC(=O)C1=C(C)OC(N)=C(C#N)C1c1ccccc1F (stereo unspecified) | -1% | -9 | 15 | 0 | -14 | 15
CC(C)c1ccc(OCC(=O)Nc2cccc(C(=O)Nc3ccccc3C(=O)O)c2)cc1 | 9% | -3 | ? | 2 | -4 | 6
Cc1ccc(C(=O)Nc2cccc(NC(=O)c3ccc(C)cc3)n2)cc1 | -3% | . | 11 | . | . | 6
O=C(O)COc1ccc(Nc2ccccc2)cc1 | -8% | 0 | -12 | -2 | 5 | 1
COc1cc(/C=C2\N=C(C)OC2=O)cc(OC)c1OC | 4% | -2 | -24 | 0 | 47 | -4
O=C(NNc1nc2ccc(Cl)cc2s1)c1cc(-c2cccs2)nc2ccccc12 | -10% | -3 | 109 | -3 | -3 | 42*
O=C(NCc1ccco1)C1CC(=O)N(c2cccc(Cl)c2)C1 (stereo unspecified) | -9% | -5 | 1 | 0 | -1 | 3
COc1ccccc1N1CCN(C2CCCN(C(=O)c3ccccn3)C2)CC1 (stereo unspecified) | -4% | -1 | -6 | 2 | 1 | -10
COc1ccc(-c2c(-c3cc(OC)cc(OC)c3)n(C)c3ccc(Br)cc23)cc1 | -4% | 0 | 4 | 0 | -20 | 0
Cc1cc2ccccc2n1CCNC(=O)c1ccc(Br)o1 | 32µM* | -4 | -5 | 4 | -15 | -13
OCC1(CCCc2ccccc2)CCN(Cc2cc(F)ccc2F)CC1 | -12% | -3 | 3 | 7 | -7 | -1
